{"source": "the supplement of paper PMC9942566", "note": "Structures can show the parent of a compound that is named as a salt. ± gives the standard deviation of the averaged measurements."}
{"tested_on": "Serratia marcescens K904 PosmB-luxCDABE reporter (pMQ747)", "experiment": "PosmB-lux reporter fold induction (RLU/OD600 relative to no-compound control), highest over Biolog concentrations; higher = stronger Rcs reporter activation", "details": "wild type K904; 4 h", "experimental": "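Serratia marcescens K904 (wild type) or its isogenic ΔrcsB mutant, carrying the Rcs-dependent PosmB-luxCDABE reporter plasmid pMQ747, was grown in LB at OD600 0.1 in Biolog Phenotype MicroArray plates PM11-20 for 4 h at 30-32°C. Each compound is present at 3-4 proprietary concentrations (not stated); per the Fig. S1 legend the value given is the highest fold over those wells. Three independent trials.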"}
{"smiles": "CC1COc2c(N3CCN(C)CC3)c(F)cc3c(=O)c(C(=O)O)cn1c23", "note": "(stereo not given) [Ofloxacin] (Biolog plate: PM11, well positions: H9-12)", "PosmB-lux reporter fold induction": "1.25 ± 0.35"}
{"smiles": "CC[C@H]1OC(=O)C[C@@H](O)[C@H](C)[C@@H](O[C@@H]2O[C@H](C)[C@@H](O[C@H]3C[C@@](C)(O)[C@@H](O)[C@H](C)O3)[C@H](N(C)C)[C@H]2O)[C@@H](CC=O)C[C@@H](C)C(=O)/C=C/C(C)=C/[C@@H]1CO[C@@H]1O[C@H](C)[C@@H](O)[C@@H](OC)[C@H]1OC", "note": "[Tylosin] (Biolog plate: PM13, well positions: H9-12)", "PosmB-lux reporter fold induction": "1.21 ± 0.18"}
{"smiles": "N=C(N)N", "note": "[Guanidine hydrochloride] (Biolog plate: PM15, well positions: A5-8)", "PosmB-lux reporter fold induction": "1.84 ± 0.099"}
{"smiles": "c1ccc(-c2nn(-c3ccccc3)[n+](-c3cccc4ccccc34)n2)cc1", "note": "[tetrazolium violet] (Biolog plate: PM20, well positions: B9-12)", "PosmB-lux reporter fold induction": "0.453 ± 0.17"}
{"smiles": "Nc1ncn([C@@H]2O[C@H](CO)[C@@H](O)[C@H]2O)c(=O)n1", "note": "[5-azacytidine] (Biolog plate: PM16, well positions: E5-8)", "PosmB-lux reporter fold induction": "1.15 ± 0.41"}
{"smiles": "O=C(O)CN(CCN(CC(=O)O)CC(=O)O)CC(=O)O", "note": "(Biolog plate: PM15, well positions: B5-8)", "PosmB-lux reporter fold induction": "1.66 ± 0.13"}
{"smiles": "Cc1cc(NS(=O)(=O)c2ccc(N)cc2)no1", "note": "[Sulfa-methoxazole] (Biolog plate: PM12, well positions: G5-8)", "PosmB-lux reporter fold induction": "2.26 ± 0.52"}
{"smiles": "CCCCCCCCCCCC[N+](C)(C)C", "note": "[Dodecyltrimethyl ammonium bromide] (Biolog plate: PM12, well positions: H9-12)", "PosmB-lux reporter fold induction": "2.03 ± 0.22"}
{"smiles": "CN(C)CCCN1c2ccccc2Sc2ccc(Cl)cc21", "note": "[chlorpromazine] (Biolog plate: PM17, well positions: D9-12)", "PosmB-lux reporter fold induction": "2 ± 0.77"}
{"smiles": "O=c1[nH]c(=O)n([C@H]2C[C@H](O)[C@@H](CO)O2)cc1C(F)(F)F", "note": "[trifluorothymidine] (Biolog plate: PM18, well positions: B1-4)", "PosmB-lux reporter fold induction": "1.81 ± 0.69"}
{"smiles": "CC(C)NCC(O)COc1cccc2ccccc12", "note": "(racemic) [D,L-propranolol] (Biolog plate: PM20, well positions: B5-8)", "PosmB-lux reporter fold induction": "5.54 ± 2.8"}
{"smiles": "O=C(O)c1ccccc1S", "note": "[Thiosalicylic acid] (Biolog plate: PM17, well positions: A9-12)", "PosmB-lux reporter fold induction": "1.12 ± 0.27"}
{"smiles": "O=[Si](O)O", "note": "[sodium metasilicate] (Biolog plate: PM18, well positions: E1-4)", "PosmB-lux reporter fold induction": "1.11 ± 0.32"}
{"smiles": "CC1(C)S[C@@H]2[C@H](NC(=O)[C@H](N)c3ccc(O)cc3)C(=O)N2[C@H]1C(=O)O", "note": "[Amoxicillin] (Biolog plate: PM11, well positions: B1-4)", "PosmB-lux reporter fold induction": "2.48 ± 0.35"}
{"smiles": "C[C@@H]1O[C@@H]1P(=O)(O)O", "note": "[Phosphomycin] (Biolog plate: PM16, well positions: A5-8)", "PosmB-lux reporter fold induction": "0.962 ± 0.25"}
{"smiles": "Cc1onc(-c2ccccc2Cl)c1C(=O)N[C@@H]1C(=O)N2[C@@H]1SC(C)(C)[C@@H]2C(=O)O", "note": "[Cloxacillin] (Biolog plate: PM11, well positions: B5-8)", "PosmB-lux reporter fold induction": "2.22 ± 0.62"}
{"smiles": "CCCCC(CC)CNC(=N)NC(=N)NCCCCCCNC(=N)NC(=N)NCC(CC)CCCC", "note": "(stereo not given) [Alexidine] (Biolog plate: PM15, well positions: E1-4)", "PosmB-lux reporter fold induction": "2.48 ± 0.99"}
{"smiles": "O=C(O)CN(CCOCCOCCN(CC(=O)O)CC(=O)O)CC(=O)O", "note": "(Biolog plate: PM14, well positions: H1-4)", "PosmB-lux reporter fold induction": "2.37 ± 0.77"}
{"smiles": "Nc1c2ccccc2nc2ccccc12", "note": "[9-Aminoacridine] (Biolog plate: PM14, well positions: B1-4)", "PosmB-lux reporter fold induction": "1.7 ± 0.1"}
{"smiles": "CN1CCN(CCCN2c3ccccc3Sc3ccc(C(F)(F)F)cc32)CC1", "note": "[Trifluoperazine] (Biolog plate: PM13, well positions: G9-12)", "PosmB-lux reporter fold induction": "1.34 ± 0.17"}
{"smiles": "CC1(C)S[C@@H]2[C@H](NC(=O)[C@H](NC(=O)N3CCNC3=O)c3ccccc3)C(=O)N2[C@H]1C(=O)O", "note": "[Azlocillin] (Biolog plate: PM13, well positions: B1-4)", "PosmB-lux reporter fold induction": "1.96 ± 0.43"}
{"smiles": "NCC(=O)O", "note": "[Glycine] (Biolog plate: PM13, well positions: F5-8)", "PosmB-lux reporter fold induction": "1.52 ± 0.2"}
{"smiles": "C[n+]1c2cc(N)ccc2cc2ccc(N)cc21.Nc1ccc2cc3ccc(N)cc3nc2c1", "note": "[Acriflavine] (Biolog plate: PM14, well positions: A2-4)", "PosmB-lux reporter fold induction": "1.45 ± 0.32"}
{"smiles": "CO[C@@]1(NC(=O)CSCC#N)C(=O)N2C(C(=O)O)=C(CSc3nnnn3C)CS[C@@H]21", "note": "[Cefmetazole] (Biolog plate: PM15, well positions: A9-12)", "PosmB-lux reporter fold induction": "1.21 ± 0.23"}
{"smiles": "CCCCCCCCCCCC[N+](C)(C)CCOc1ccccc1", "note": "[Domiphen bromide] (Biolog plate: PM15, well positions: D5-8)", "PosmB-lux reporter fold induction": "1.98 ± 0.26"}
{"smiles": "CO[C@H]1/C=C/O[C@@]2(C)Oc3c(C)c(O)c4c(O)c(cc(O)c4c3C2=O)NC(=O)/C(C)=C\\C=C\\[C@H](C)[C@H](O)[C@@H](C)[C@@H](O)[C@@H](C)[C@H](OC(C)=O)[C@@H]1C", "note": "[rifamycin SV] (Biolog plate: PM16, well positions: E9-12)", "PosmB-lux reporter fold induction": "4.24 ± 0.58"}
{"smiles": "C[C@@H]1NC(=O)[C@@H](N)CNC(=O)[C@H](C2CCNC(=N)N2)NC(=O)/C(=C/NC(N)=O)NC(=O)[C@H](CNC(=O)CC(N)CCCN)NC1=O.N=C1NCC[C@H]([C@@H]2NC(=O)/C(=C/NC(N)=O)NC(=O)[C@H](CNC(=O)C[C@@H](N)CCCN)NC(=O)[C@H](CO)NC(=O)[C@@H](N)CNC2=O)N1", "note": "[Capreomycin] (Biolog plate: PM11, well positions: D1-4)", "PosmB-lux reporter fold induction": "1.24 ± 0.1"}
{"smiles": "O=c1ccc2ccccc2o1", "note": "[coumarin] (Biolog plate: PM19, well positions: A9-12)", "PosmB-lux reporter fold induction": "1.03 ± 0.14"}
{"smiles": "CO[C@@H]1[C@@H](OC(N)=O)[C@@H](O)[C@H](Oc2ccc3c(O)c(NC(=O)c4ccc(O)c(CC=C(C)C)c4)c(=O)oc3c2C)OC1(C)C", "note": "[Novobiocin] (Biolog plate: PM12, well positions: D9-12)", "PosmB-lux reporter fold induction": "4.98 ± 0.98"}
{"smiles": "CSCCC(N)C(=O)NO", "note": "(racemic) [DL-methionine hydroxamate] (Biolog plate: PM17, well positions: F5-8)", "PosmB-lux reporter fold induction": "1.74 ± 0.48"}
{"smiles": "OC(CCN1CCCCC1)(c1ccccc1)c1ccccc1", "note": "[pridinol] (Biolog plate: PM20, well positions: F9-12)", "PosmB-lux reporter fold induction": "2.86 ± 0.61"}
{"smiles": "CC1(C)S[C@@H]2[C@H](NC(=O)Cc3ccccc3)C(=O)N2[C@H]1C(=O)O", "note": "[Penicillin G] (Biolog plate: PM12, well positions: A2-4)", "PosmB-lux reporter fold induction": "1.66 ± 0.23"}
{"smiles": "CNC(C)C1CCC(N)C(OC2C(N)CC(N)C(OC3OCC(C)(O)C(NC)C3O)C2O)O1", "note": "(stereo not given) [Gentamicin] (Biolog plate: PM11, well positions: G5-8)", "PosmB-lux reporter fold induction": "1.41 ± 0.081"}
{"smiles": "CCc1cc(C(N)=S)ccn1", "note": "[ethionamide] (Biolog plate: PM17, well positions: B9-12)", "PosmB-lux reporter fold induction": "0.853 ± 0.16"}
{"smiles": "CCC[C@@H]1C[C@@H](C(=O)N[C@@H]([C@H]2O[C@H](SC)[C@H](O)[C@@H](O)[C@H]2O)[C@@H](C)O)N(C)C1", "note": "[Lincomycin] (Biolog plate: PM11, well positions: A9-12)", "PosmB-lux reporter fold induction": "1.16 ± 0.14"}
{"smiles": "Cc1noc(NS(=O)(=O)c2ccc(N)cc2)c1C", "note": "[sulfisoxazole] (Biolog plate: PM18, well positions: C5-8)", "PosmB-lux reporter fold induction": "0.979 ± 0.2"}
{"smiles": "N=C(NCCCCCCNC(=N)NC(=N)Nc1ccc(Cl)cc1)NC(=N)Nc1ccc(Cl)cc1", "note": "[chlorhexidine] (Biolog plate: PM19, well positions: C1-4)", "PosmB-lux reporter fold induction": "1.21 ± 0.081"}
{"smiles": "CN[C@@H]1[C@H](O)[C@H](NC)[C@H]2O[C@@]3(O)C(=O)C[C@@H](C)O[C@H]3O[C@@H]2[C@H]1O", "note": "[Spectinomycin] (Biolog plate: PM12, well positions: G1-4)", "PosmB-lux reporter fold induction": "1.57 ± 0.26"}
{"smiles": "NC(=O)c1cc[n+](CC2=C(C(=O)[O-])N3C(=O)[C@@H](NC(=O)[C@@H](c4ccccc4)S(=O)(=O)O)[C@H]3SC2)cc1", "note": "[cefsulodin] (Biolog plate: PM17, well positions: H1-4)", "PosmB-lux reporter fold induction": "18.5 ± 17"}
{"smiles": "CCN1CCN(C(=O)N[C@@H](C(=O)N[C@@H]2C(=O)N3[C@@H]2SC(C)(C)[C@@H]3C(=O)O)c2ccccc2)C(=O)C1=O", "note": "[Piperacillin] (Biolog plate: PM14, well positions: F5-8)", "PosmB-lux reporter fold induction": "3.19 ± 1.8"}
